According to PubChem BioAssay (NCI):
This is part of a sample that, as a whole, favours compounds with a hit. Of some 83,000 tested, about 20% had one in any assay.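 Percent growth is the endpoint: 0 to 100 indicates growth inhibition (40 means 60% inhibition), 0 means no net growth, and negative values indicate cell death.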 Active and inactive are the calls of the source. How the source made its calls: active means growth percent below 10; inactive means the rest.

What was measured:
Test in all cases: NCI-60 one-dose screen, 48 h (100 = growth as untreated, 0 = no growth, -100 = all killed)
Details in all cases: 10 µM unless noted
NCI-H23 lung = system: NCI-H23 lung
NCI-H226 lung = system: NCI-H226 lung
NCI-H322M lung = system: NCI-H322M lung
HOP-62 NSCLC = system: HOP-62 NSCLC
NCI-H460 lung = system: NCI-H460 lung
HOP-92 NSCLC = system: HOP-92 NSCLC
A549/ATCC NSCLC = system: A549/ATCC NSCLC
786-0 renal = system: 786-0 renal
COLO 205 colon = system: COLO 205 colon

Measured: growth

O=C1COCCN1c1ccc(Nc2nc(Cl)nc(N3CCOCC3)n2)cc1
inactive: NCI-H23 lung 96.5% | NCI-H226 lung 87.5% | NCI-H322M lung 93.3% | HOP-62 NSCLC 97.9% | NCI-H460 lung 108% | HOP-92 NSCLC 85.8% | A549/ATCC NSCLC 95.8% | 786-0 renal 104% | COLO 205 colon 102%

Nc1nc(Nc2ccccc2)c2ncn(Cc3cc4c(cc3Br)OCO4)c2n1
inactive: NCI-H23 lung 23.2% | NCI-H226 lung 29.4% | NCI-H322M lung 30.2% | HOP-62 NSCLC 11.3% | HOP-92 NSCLC 40% | A549/ATCC NSCLC 13.5% | 786-0 renal 20.3%
active: NCI-H460 lung 5.33% | COLO 205 colon -38.3%

C#C[C@]1(O)CC[C@H]2[C@@H]3CC=C4c5nc(Nc6ccccc6[N+](=O)[O-])sc5CC[C@]4(C)[C@H]3CC[C@@]21C
active: 786-0 renal 5.63%
inactive: NCI-H23 lung 86.5% | NCI-H226 lung 80.9% | NCI-H322M lung 72.9% | HOP-62 NSCLC 69.2% | NCI-H460 lung 55.7% | HOP-92 NSCLC 72.6% | A549/ATCC NSCLC 62.2% | COLO 205 colon 86.7%

O=C(N/N=C1\c2ccccc2-c2cccc(C(=O)O)c21)c1ccc(O)cc1
inactive: NCI-H23 lung 98.2% | NCI-H226 lung 89.6% | NCI-H322M lung 86.4% | HOP-62 NSCLC 93.8% | NCI-H460 lung 96.6% | HOP-92 NSCLC 78.6% | A549/ATCC NSCLC 95.8% | 786-0 renal 97.5% | COLO 205 colon 107%

ClC1=C(Cl)C(Cl)=C(Cl)C1=Cc1ccccc1
active: NCI-H23 lung -58.6% | NCI-H226 lung -73% | NCI-H322M lung -13.2% | HOP-62 NSCLC -32.7% | NCI-H460 lung -52.6% | HOP-92 NSCLC -49.1% | A549/ATCC NSCLC -0.255% | 786-0 renal -90.3% | COLO 205 colon -55.6%

Nc1nc(N)c2c(n1)NC(c1ccc(F)cc1)C1CCc3ccccc3C1=N2 (configuration not stated)
inactive: NCI-H23 lung 51.1% | NCI-H226 lung 53.1% | NCI-H322M lung 67.3% | HOP-62 NSCLC 74.1% | NCI-H460 lung 26.2% | HOP-92 NSCLC 74.1% | A549/ATCC NSCLC 58.6% | 786-0 renal 60.9% | COLO 205 colon 48.4%

CC1Cc2c(ncnc2-n2cnc3ccccc32)N(C)c2ccccc21 (configuration not stated)
inactive: NCI-H23 lung 48.5% | NCI-H226 lung 58.6% | NCI-H322M lung 63.7% | HOP-62 NSCLC 32.3% | NCI-H460 lung 18.7% | HOP-92 NSCLC 36.3% | A549/ATCC NSCLC 39.3% | 786-0 renal 39.2% | COLO 205 colon 20.9%

O=C1CC(c2ccc3c(c2)OCO3)Nc2ccccc21 (configuration not stated)
active: COLO 205 colon -16.4%
inactive: NCI-H23 lung 40.2% | NCI-H226 lung 65.3% | NCI-H322M lung 51.3% | HOP-62 NSCLC 24.2% | NCI-H460 lung 10.5% | HOP-92 NSCLC 20.5% | A549/ATCC NSCLC 21.8% | 786-0 renal 42.2%

CC(C)C1=NOC(=O)C1=Cc1cn(-c2cccnc2)nc1-c1ccccc1
inactive: NCI-H23 lung 107% | NCI-H226 lung 106% | NCI-H322M lung 100% | HOP-62 NSCLC 100% | NCI-H460 lung 103% | HOP-92 NSCLC 92.6% | A549/ATCC NSCLC 94.8% | 786-0 renal 82.2% | COLO 205 colon 107%

CCOc1cccc2c(NC(C)CCCN(CC)CC)c(C)cnc12 (configuration not stated)
inactive: NCI-H23 lung 110% | NCI-H226 lung 103% | NCI-H322M lung 91.8% | HOP-62 NSCLC 98.9% | NCI-H460 lung 110% | HOP-92 NSCLC 97% | A549/ATCC NSCLC 91.4% | 786-0 renal 103% | COLO 205 colon 77.1%

CC1(C(=O)O)CCC(N)(C(=O)O)C1(C)C (configuration not stated)
inactive: NCI-H23 lung 113% | NCI-H226 lung 108% | NCI-H322M lung 108% | HOP-62 NSCLC 99.5% | NCI-H460 lung 117% | HOP-92 NSCLC 89.4% | A549/ATCC NSCLC 110% | 786-0 renal 109% | COLO 205 colon 104%

CCCCOC(=O)c1c(C)[nH]c(/C=C2\N=C(c3ccc[nH]3)C=C2OC)c1C
active: NCI-H23 lung -11.3% | NCI-H226 lung -0.091% | NCI-H322M lung -10.5% | HOP-62 NSCLC 2.13% | NCI-H460 lung 6.62% | HOP-92 NSCLC -17% | A549/ATCC NSCLC -9.07% | 786-0 renal -32.6% | COLO 205 colon -29.2%

O=C1NC(=O)C(Cc2ccc(OCc3ccc(-c4cc(F)c(F)c(F)c4)cc3)cc2)S1 (configuration not stated)
inactive: NCI-H23 lung 80.9% | NCI-H226 lung 82.5% | NCI-H322M lung 92.4% | HOP-62 NSCLC 91.7% | NCI-H460 lung 92% | HOP-92 NSCLC 98.2% | A549/ATCC NSCLC 73.2% | 786-0 renal 95.5% | COLO 205 colon 97.6%
